The text below walks through data of PubChem BioAssay (NCI).

The panel holds about 83,000 compounds, 20% with a hit somewhere; the sample as a whole holds those more often.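 Interpretation: 100, growth as untreated; towards 0, rising growth inhibition; 0, no net growth; 0 to -100, cell death. Compounds scoring below 10 were considered active.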 Unmarked numbers belong to inactive results. Active and inactive are the calls of the source.

Test systems include DU-145 prostate; K-562 leukemia; MALME-3M melanoma; MDA-MB-231 breast; RXF 393 renal; SF-268 CNS; SF-539 CNS; UACC-257 melanoma; M14 melanoma; HCT-15 colon; HT29 colon; SNB-75 CNS; SNB-19 CNS; U251 CNS; PC-3 prostate; SK-MEL-5 melanoma; UACC-62 melanoma; LOX IMVI melanoma; SK-MEL-28 melanoma.
Assay in all cases: NCI-60 one-dose screen, 48 h (100 = growth as untreated, 0 = no growth, -100 = all killed)
Holding throughout (settings): 10 µM unless noted

Take `C=CCn1c(SCC(=O)Nc2ccc(C(=O)/C=C/c3ccc(Cl)cc3)cc2)nnc1-c1ccc(Cl)cc1`: the growth with DU-145 prostate is 100%; with K-562 leukemia, 72.5%; in the test with MALME-3M melanoma it was 93.2%; in the test on MDA-MB-231 breast, 86.4%; with RXF 393 renal, 99.9%; in the test with SF-268 CNS, 82.7%. Moreover, the growth in the test on SF-539 CNS was 99.2%; in the test on UACC-257 melanoma, 99%; in the test on M14 melanoma, 95.5%; with HCT-15 colon it was 77.2%; with HT29 colon it was 92.8%; in the test on SNB-75 CNS, 73.8%. Also, the growth in the test on SNB-19 CNS is 91.1%; in the test with U251 CNS it was 79.7%; in the test with PC-3 prostate, 69.9%; in the test on SK-MEL-5 melanoma, 90.6%; in the test on UACC-62 melanoma it was 71.2%; in the test with LOX IMVI melanoma, 89.9%. Further, the growth with SK-MEL-28 melanoma is 104%.
On to `COc1ccc(C2C=C(c3ccc(Cl)cc3)N=C3SC=CN32)cc1` (configuration not stated), for which the growth with DU-145 prostate was 129%; in the test with K-562 leukemia, 104%; with MALME-3M melanoma it was 108%; in the test on MDA-MB-231 breast it was 112%; in the test on RXF 393 renal, 122%; with SF-268 CNS, 119%. In addition, the growth in the test on SF-539 CNS is 104%; in the test on UACC-257 melanoma, 108%; in the test with M14 melanoma, 109%; with HCT-15 colon, 110%; with HT29 colon, 106%; in the test with SNB-75 CNS it was 86.7%. Besides, the growth in the test with SNB-19 CNS was 115%; in the test with U251 CNS it was 105%; in the test with PC-3 prostate it was 86.7%; with SK-MEL-5 melanoma it was 111%; with UACC-62 melanoma, 116%; in the test on LOX IMVI melanoma, 99.6%. In addition, the growth in the test on SK-MEL-28 melanoma was 97.6%.
Turning to `COc1cc2cc(C(=O)Nc3ccccc3)c(N)nc2cc1OC`, the growth was 12.7% in the test with DU-145 prostate; -49.2% (active) in the test on K-562 leukemia; -78.2% (active) in the test with MALME-3M melanoma; -49.6% (active) in the test on MDA-MB-231 breast; -14.7% (active) in the test on RXF 393 renal; 26.2% in the test with SF-268 CNS. Further, the growth was 34.3% in the test with SF-539 CNS; -81.3% (active) in the test with UACC-257 melanoma; -67.3% (active) with M14 melanoma; 2.25% (active) in the test with HCT-15 colon; -70.6% (active) in the test on HT29 colon; 15.5% with SNB-75 CNS. In addition, the growth in the test on SNB-19 CNS is 21.2%; in the test on U251 CNS, -6.06% (active); in the test with PC-3 prostate, 17.7%; with SK-MEL-5 melanoma, -95.1% (active); in the test with UACC-62 melanoma, -85.3% (active); in the test on LOX IMVI melanoma it was -93.3% (active). The growth in the test on SK-MEL-28 melanoma was -98.3% (active).
Regarding `CC(C)N=C1CCCC1C(=S)SSC(=S)C1CCCC1=NC(C)C` (configuration not stated), the growth is 64.9% in the test on DU-145 prostate; 34.9% with K-562 leukemia; 53.8% with MALME-3M melanoma; 76.9% with MDA-MB-231 breast; 78.3% with RXF 393 renal; 68.6% in the test with SF-268 CNS. For the same compound, the growth is 83.4% in the test with SF-539 CNS; 69.7% in the test with UACC-257 melanoma; 64.4% with M14 melanoma; 54.6% in the test with HCT-15 colon; 79.1% with HT29 colon; 74.3% in the test with SNB-75 CNS. Besides, the growth was 83.5% with SNB-19 CNS; 50.3% with U251 CNS; 47.4% with PC-3 prostate; 81.6% in the test with SK-MEL-5 melanoma; 75% with UACC-62 melanoma; 50.9% in the test on LOX IMVI melanoma. Further, the growth in the test on SK-MEL-28 melanoma was 81%.
In the case of `CCCCNCC(O)c1cc2c(Cl)cc(Cl)cc2c2cc(C(F)(F)F)ccc12` (configuration not stated), the growth in the test with DU-145 prostate was -98% (active); in the test on K-562 leukemia, -69.1% (active); in the test on MALME-3M melanoma, -60.8% (active); with MDA-MB-231 breast it was -74.8% (active); in the test with RXF 393 renal, -94.7% (active); in the test on SF-268 CNS it was -80.5% (active). For the same compound, the growth is -81.7% (active) in the test with SF-539 CNS; -72.4% (active) in the test with UACC-257 melanoma; -86.5% (active) in the test on M14 melanoma; -60.4% (active) with HCT-15 colon; -84.4% (active) in the test with HT29 colon; -87.6% (active) in the test with SNB-75 CNS. For the same compound, the growth in the test on SNB-19 CNS is -71.5% (active); with U251 CNS, -95.5% (active); in the test on PC-3 prostate, -89.6% (active); with SK-MEL-5 melanoma, -35.4% (active); in the test with UACC-62 melanoma, -84.4% (active); in the test with LOX IMVI melanoma, -77.8% (active). The growth in the test on SK-MEL-28 melanoma was -88.4% (active).
Regarding `CCOC(=O)c1sc2nc(-c3cc4ccccc4o3)cc(-c3ccc(Cl)cc3)c2c1N`, the growth was 99.6% in the test with DU-145 prostate; 102% in the test with K-562 leukemia; 88.5% in the test with MALME-3M melanoma; 106% with MDA-MB-231 breast; 124% in the test on RXF 393 renal; 97.3% in the test on SF-268 CNS. Also, the growth with SF-539 CNS is 120%; with UACC-257 melanoma, 114%; in the test on M14 melanoma, 112%; in the test with HCT-15 colon, 101%; in the test with HT29 colon, 105%; in the test with SNB-75 CNS it was 74.7%. Besides, the growth in the test on SNB-19 CNS is 101%; in the test on U251 CNS, 95.8%; in the test with PC-3 prostate, 77%; in the test on SK-MEL-5 melanoma, 110%; in the test with UACC-62 melanoma, 66.8%; in the test on LOX IMVI melanoma, 91.6%. Further, in the test with SK-MEL-28 melanoma, the growth was 108%.
For the compound `C#CC[C@@H]1C[C@]2(C)[C@H]3CC=C4[C@H]5[C@@H](C)[C@H](C)CC[C@]5(C(=O)NCCCCN)CC[C@@]4(C)[C@]3(C)CC[C@H]2C(C)(C)[C@H]1OC(C)=O`, the growth was 58.6% in the test with DU-145 prostate; -26.6% (active) in the test on K-562 leukemia; 98.9% with MALME-3M melanoma; 39.5% in the test on MDA-MB-231 breast; 56.4% in the test with RXF 393 renal; 69.8% with SF-268 CNS. The growth was 84.7% in the test with SF-539 CNS; 115% with UACC-257 melanoma; 66.6% with M14 melanoma; 31.9% with HCT-15 colon; 10.5% in the test with HT29 colon; 81.1% in the test with SNB-75 CNS. Besides, the growth is 73.9% with SNB-19 CNS; 40.7% with U251 CNS; 47.5% with PC-3 prostate; 94.9% in the test on SK-MEL-5 melanoma; 106% in the test on UACC-62 melanoma; 18.6% with LOX IMVI melanoma. Moreover, the growth in the test on SK-MEL-28 melanoma is 100%.
With `CCc1ccc(Nc2cc(C)c3ccc(O)cc3n2)cc1`, the growth in the test with DU-145 prostate is 94.8%; in the test with K-562 leukemia it was 20.3%; with MALME-3M melanoma, 17.5%; in the test on MDA-MB-231 breast, 31.1%; in the test on RXF 393 renal, 52.6%; with SF-268 CNS, 68.1%. The growth in the test on SF-539 CNS was 89.1%; in the test on UACC-257 melanoma, 39.4%; with M14 melanoma it was 45.4%; with HCT-15 colon it was 70.7%; in the test with HT29 colon, 19.6%; in the test with SNB-75 CNS, 57.8%. In addition, the growth in the test on SNB-19 CNS was 96.5%; in the test on U251 CNS, 60.9%; in the test with PC-3 prostate, 62.2%; in the test on SK-MEL-5 melanoma, 60.6%; with UACC-62 melanoma, 30.8%; with LOX IMVI melanoma it was 48.5%. Besides, the growth with SK-MEL-28 melanoma was 95.6%.
